# Source: PubChem BioAssay (NCATS)
# Several values for one entry are separate records, joined by “and”; a condition that tells them apart may be missing. Equal values may be shown once. Unmarked numbers belong to inactive results. Records with an inconclusive call do not appear. Entries that show only a call come without a potency. A structure can be active in one record and inactive in another. Activity calls are given as the source filed them. Unless noted, calls follow the shape of the dose curve; as a rule, active = well fitted curve in the direction sought with a large enough effect; inconclusive = small, poorly fitted or top-dose-only effect, or another doubt; inactive = no such curve, though single readings can be large; an effect the other way counts as inactive or inconclusive.
# What was measured:
# [1] = system: UISO; test: qHTS assay to identify novel small-molecules to repurpose for Merkel cell carcinoma treatment (AID 1296009); details: MCC and control cell lines, CellTiter-Glo viability, 72 h; series mostly up to 46 µM; also: nearly all actives have a fitted effect of over 60% in size; also: potency is read from the fitted curve at half-maximal effect
# How it was run: (§1)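 Dose-response viability screen; 72 hr exposure at 37 degree celsius; CellTiter-Glo added, 10 min room temperature, luminescence read; RLUs scaled between no-cell and DMSO wells.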
# [2] = system: WaGa; test: as above; details: MCC and control cell lines, CellTiter-Glo viability, 72 h; series mostly up to 46 µM
# How it was run: as §1
# [3] = system: C33A; test: Primary qHTS to identify gynecologic anti-cancer compounds using libraries of approved drugs and bioactive compounds (AID 1345084); details: Gynecologic cancer cell panel viability, ATPlite luminescence, 48 h; series mostly up to 57.5 µM; also: nearly all actives have a fitted effect of over 55% in size
# How it was run: (§2)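 Cells, 1,000 per well, were allowed to settle for 16 h at 37 C before compound addition. Five concentrations were tested for 48 h, and viability was read by ATPlite luminescence after 15 min at room temperature.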
# [4] = system: CAOV3; test: as above; details: Gynecologic cancer cell panel viability, ATPlite luminescence, 48 h; series mostly up to 57.5 µM
# How it was run: as §2
# [5] = system: CASKI; test: as above; details: Gynecologic cancer cell panel viability, ATPlite luminescence, 48 h; series mostly up to 57.5 µM
# How it was run: as §2
# [6] = system: Es-2; test: as above; details: Gynecologic cancer cell panel viability, ATPlite luminescence, 48 h; series mostly up to 57.5 µM
# How it was run: as §2
# [7] = system: HeLa; test: as above; details: Gynecologic cancer cell panel viability, ATPlite luminescence, 48 h; series mostly up to 57.5 µM
# How it was run: as §2
# [8] = system: Hek293T; test: as above; details: Gynecologic cancer cell panel viability, ATPlite luminescence, 48 h, control line for the selectivity index; series mostly up to 57.5 µM
# How it was run: as §2
# [9] = system: JEG-3; test: as above; details: Gynecologic cancer cell panel viability, ATPlite luminescence, 48 h; series mostly up to 57.5 µM
# How it was run: as §2
# [10] = system: OV90; test: as above; details: Gynecologic cancer cell panel viability, ATPlite luminescence, 48 h; series mostly up to 57.5 µM
# How it was run: as §2
# [11] = system: PA-1; test: as above; details: Gynecologic cancer cell panel viability, ATPlite luminescence, 48 h; series mostly up to 57.5 µM
# How it was run: as §2
# [12] = system: SKOV3; test: as above; details: Gynecologic cancer cell panel viability, ATPlite luminescence, 48 h; series mostly up to 57.5 µM
# How it was run: as §2
# [13] = system: Tov-21-G; test: as above; details: Gynecologic cancer cell panel viability, ATPlite luminescence, 48 h; series mostly up to 57.5 µM
# How it was run: as §2
# [14] = system: Tov112D; test: as above; details: Gynecologic cancer cell panel viability, ATPlite luminescence, 48 h; series mostly up to 57.5 µM
# How it was run: as §2
# [15] = Drug repurposing screens with cells derived from glioblastoma tumor samples (AID 1345199); details: GBM patient neurospheres viability, ATP luminescence, 48 h; also: nearly all actives have a fitted effect of over 40% in size
# How it was run: (§3)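 Primary testing used CD133+ neurospheres from four GBM patients, seven concentrations, 48 h exposure and ATP-based viability; confirmation added three slower-growing patient lines.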
# [16] = system: astro; test: as above; details: viability, ATP luminescence, 48 h; series mostly up to 45.9 µM
# How it was run: as §3
# [17] = molecular target: Nuclear receptor subfamily 1 group I member 2 (Rattus norvegicus) (UniProt Q9R1A7); test: qHTS assay for small molecule activators of the rat pregnane X receptor (rPXR) signaling pathway (AID 651751; call rule not given here); details: rPXR reporter cells, luciferase (One-Glo), 24 h
# [18] = at 45.9 µM (top of the series), tumour line B
# [19] = at 45.9 µM (top of the series), tumour line D
# [20] = at 46 µM (top of the series), tumour line A
# [21] = at 46.1 µM (top of the series), tumour line C
# Chain of Nuclear receptor subfamily 1 group I member 2 (Rattus norvegicus) (Q9R1A7 whole entry, looked up): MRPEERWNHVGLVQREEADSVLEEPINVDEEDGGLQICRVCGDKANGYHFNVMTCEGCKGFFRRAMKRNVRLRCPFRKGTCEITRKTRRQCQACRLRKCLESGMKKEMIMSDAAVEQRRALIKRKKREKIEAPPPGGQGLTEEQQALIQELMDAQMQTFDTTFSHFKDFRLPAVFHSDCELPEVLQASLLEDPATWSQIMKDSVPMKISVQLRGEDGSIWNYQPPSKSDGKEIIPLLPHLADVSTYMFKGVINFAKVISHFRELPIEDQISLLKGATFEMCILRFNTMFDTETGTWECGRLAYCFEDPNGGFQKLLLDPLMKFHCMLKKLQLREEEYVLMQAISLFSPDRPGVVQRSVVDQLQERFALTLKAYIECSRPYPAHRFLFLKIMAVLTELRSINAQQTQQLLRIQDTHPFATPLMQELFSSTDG
structure (smiles),measurement,setting,value
O=C(C1CC1)N1CC[C@@H](Cn2c(-c3ccc(-c4ccc5occc5c4)cc3)nc3cnccc32)C1,Potency,[1],inactive
same,Potency,[2],inactive
COc1ccc(-c2c(-c3ccc(O)cc3O)n[nH]c2C)cc1,Potency,[1],inactive
same,Potency,[2],inactive
CC(C=CC1=C(C)CCCC1(C)C)=CC=CC(C)=CC(=O)O,Potency,[1],inactive
same,Potency,[2],inactive
COc1ccccc1-c1cccc(-c2c(O)c3cc(C#N)c(Cl)cc3[nH]c2=O)c1,Potency,[1],inactive
same,Potency,[2],inactive
Nc1cccc(S(=O)(=O)N2CCCN(S(=O)(=O)c3ccc4c(c3)OCCO4)CC2)c1,Potency,[1],inactive
same,Potency,[2],inactive
CCC(C)N(C)C(=O)c1cc2ccccc2c(-c2ccccc2Cl)n1 (stereo unspecified),Potency,[1],inactive
same,Potency,[2],inactive
O=C(Nc1nc2ccccc2n1CCN1CCOCC1)c1cccc([N+](=O)[O-])c1,Potency,[1],inactive
CNC(=O)c1ccc(N2C(=S)N(c3ccc(C#N)c(C(F)(F)F)c3)C(=O)C2(C)C)cc1F,Potency,[1],inactive
same,Potency,[2],inactive
Cn1c(=O)c(F)c(Nc2ccc(I)cc2F)c2c(=O)n(C[C@@H](O)CO)cnc21,Potency,[1],inactive
same,Potency,[2],inactive
CCCn1c(=O)c2[nH]c(C34CC5CC3C[C@@H](C5)C4)nc2n(CCC)c1=O,Potency,[1],inactive
same,Potency,[2],inactive
COc1ccc(COc2cc3oc(=O)c4cc(C(C)O)ccc4c3cc2OC)cc1 (stereo unspecified),Potency,[1],inactive
NC(=O)c1ccc(I)c([N+](=O)[O-])c1,Potency,[1],inactive
same,Potency,[2],inactive
CCN(CC)CCCC(C)Nc1nc(C)cc(Nc2ccc3nc(C)cc(N)c3c2)n1 (stereo unspecified),Potency,[1],inactive
same,Potency,[2],inactive
CS(=O)(=O)Oc1ccc2c(NC(N)=O)c(C(=O)c3ccc(Cl)cc3Cl)oc2c1,Potency,[1],inactive
same,Potency,[2],0.833 µM (active)
NC(=O)c1ccc(-c2nc(-c3ccc4c(c3)OCCO4)c(-c3ccccn3)[nH]2)cc1,Potency,[1],inactive
same,Potency,[2],inactive
OCCC#Cc1nc(-c2ccc(F)cc2)c(-c2ccncc2)n1CCCc1ccccc1,Potency,[1],inactive
O=C1[C@H](Cc2ccc(O)cc2)N2C(=O)CCN(C(=O)NCc3ccccc3)[C@H]2CN1Cc1cccc2ccccc12,Potency,[1],4.69 µM (active)
same,Potency,[2],13.2 µM (active)
COc1ccc(-c2oc3cc(OC)ccc3c2C(=O)c2ccc(C#N)cc2)cc1,Potency,[1],inactive
same,Potency,[2],inactive
Cc1cccc(-c2nn(C(=S)Nc3ccccc3)cc2-c2ccnc3ccccc23)n1,Potency,[1],inactive
C[C@]12CC[C@H](O)CC1=CC[C@@H]1[C@H]2CC[C@]2(C)C(c3cccnc3)=CC[C@H]12,Potency,[1],inactive
same,Potency,[2],inactive
CCn1c(-c2nonc2N)nc2c(C#CC(C)(C)O)ncc(OC[C@H]3CCCNC3)c21,Potency,[1],inactive
same,Potency,[2],inactive
CCOc1ccc(Cc2cc([C@@H]3O[C@H](CO)[C@@H](O)[C@H](O)[C@@H]3O)ccc2Cl)cc1,Potency,[1],inactive
NC(=O)C1CCCc2c1[nH]c1ccc(Cl)cc21 (stereo unspecified),Potency,[1],inactive
same,Potency,[2],inactive
CCN(c1ccccc1)c1cc(NC)[n+](C)c(C)n1,Potency,[1],inactive
same,Potency,[2],inactive
NC(=O)c1ccc(-c2nc(-c3ccc4c(c3)OCO4)c(-c3ccccn3)[nH]2)cc1,Potency,[1],inactive
same,Potency,[2],inactive
Cc1c(CCOc2ccc(C(=O)O)cc2)c2cc(Cl)ccc2n1C(c1ccccc1)c1ccccc1,Potency,[1],inactive
same,Potency,[2],inactive
O=C(O)[C@@H](c1ccc(OCc2ccc3ccccc3n2)cc1)C1CCCC1,Potency,[1],inactive
same,Potency,[2],inactive
COc1ccc(CC2=NN3C([C@@H](CCc4ccccc4)[C@@H](C)O)=NC(C)C3C(=O)N2)cc1OC (stereo partly specified),Potency,[1],inactive
same,Potency,[2],inactive
Cc1ccccc1C(C(=O)NC1CCCC1)N(C(=O)Cn1cnc2ccccc21)c1cccc(F)c1 (stereo unspecified),Potency,[1],inactive
same,Potency,[2],inactive
Cc1cc([C@@H](C)Nc2ccccc2C(=O)O)c2nc(N3CCOCC3)cc(=O)n2c1,Potency,[1],34 µM (active)
CC1(C)SCCN(S(=O)(=O)c2ccc(OCC#CCO)cc2)[C@@H]1C(=O)NO,Potency,[1],inactive
O=C(C=Cc1ccc(/C=C/C(=O)Nc2ccc(C3=NCCN3)cc2)cc1)Nc1ccc(C2=NCCN2)cc1,Potency,[1],inactive
same,Potency,[2],inactive
Cc1[nH]c(=O)c(C#N)cc1-c1ccncc1,Potency,[1],inactive
same,Potency,[2],inactive
same,Potency,[3],inactive
same,Potency,[4],inactive
same,Potency,[5],inactive
same,Potency,[6],inactive
same,Potency,[7],inactive
same,Potency,[8],inactive
same,Potency,[9],inactive
same,Potency,[10],inactive
same,Potency,[11],inactive
same,Potency,[12],inactive
same,Potency,[13],inactive
same,Potency,[14],inactive
same,"activity, negative = cell killing",[15]; [18],-10.7%
same,"activity, negative = cell killing",[15]; [19],4.86%
same,"activity, negative = cell killing",[15]; [20],-23.5%
same,"activity, negative = cell killing",[15]; [21],2.71%
same,"activity, negative = cell killing","[15]; at 91.6 µM (top of the series), tumour line B",-14.8%
same,"activity, negative = cell killing","[15]; at 91.6 µM (top of the series), tumour line D",7.24%
same,"activity, negative = cell killing","[15]; at 99.2 µM (top of the series), tumour line C",-28.5%
same,Potency,[16],inactive
same,max response,[17],2.46%
CCC(C)n1ncn(-c2ccc(N3CCN(c4ccc(OC[C@H]5CO[C@](Cn6cncn6)(c6ccc(Cl)cc6Cl)O5)cc4)CC3)cc2)c1=O (stereo partly specified),Potency,[1],inactive
same,Potency,[2],inactive
same,Potency,[3],inactive
same,Potency,[4],inactive
same,Potency,[5],inactive
same,Potency,[6],inactive
same,Potency,[7],inactive
same,Potency,[8],inactive
same,Potency,[9],inactive
same,Potency,[10],inactive
same,Potency,[11],inactive
same,Potency,[12],inactive
same,Potency,[13],inactive
same,Potency,[14],inactive
CC(C[N+](C)(C)C)OC(N)=O (stereo unspecified),Potency,[1],inactive
same,Potency,[2],inactive
same,Potency,[3],inactive
same,Potency,[4],inactive
same,Potency,[5],inactive
same,Potency,[6],inactive
same,Potency,[7],inactive
same,Potency,[8],inactive
same,Potency,[9],inactive
same,Potency,[10],inactive
same,Potency,[11],inactive
same,Potency,[12],inactive
same,Potency,[13],inactive
same,Potency,[14],inactive
same,"activity, negative = cell killing",[15]; [18],-0.814%
same,"activity, negative = cell killing",[15]; [19],5.66%
same,"activity, negative = cell killing",[15]; [20],-20.4%
same,"activity, negative = cell killing",[15]; [21],5.23%
same,Potency,[16],inactive
OC(CN1CCC(Cc2ccc(F)cc2)CC1)c1ccc(Cl)cc1 (stereo unspecified),Potency,[1],inactive
same,Potency,[2],inactive
same,Potency,[3],inactive
same,Potency,[4],inactive
same,Potency,[5],inactive
same,Potency,[6],inactive
same,Potency,[7],inactive
same,Potency,[8],inactive
same,Potency,[9],inactive
same,Potency,[10],inactive
same,Potency,[11],inactive
same,Potency,[12],inactive
same,Potency,[13],inactive
same,Potency,[14],inactive
same,Potency,[16],inactive
O=C1CCCC2=C1C(c1[nH]ncc1Cl)N=C(Nc1nc3ccccc3o1)N2 (stereo unspecified),Potency,[1],inactive
same,Potency,[2],inactive
same,Potency,[3],inactive
same,Potency,[4],inactive
same,Potency,[5],inactive
same,Potency,[6],inactive
same,Potency,[7],inactive
same,Potency,[8],inactive
same,Potency,[9],inactive
same,Potency,[10],inactive
same,Potency,[11],inactive
same,Potency,[12],inactive
same,Potency,[13],inactive
same,Potency,[14],inactive
C[C@]1(c2nc3c(C(N)=O)cccc3[nH]2)CCCN1,Potency,[1],inactive
same,Potency,[2],inactive
CC(C)OC(=O)C1=CN(C(=O)c2ccc(F)c(F)c2)CC(C)(C)c2c1[nH]c1ccccc21,Potency,[1],inactive
same,Potency,[2],inactive
same,Potency,[3],inactive
same,Potency,[4],inactive
same,Potency,[5],inactive
same,Potency,[6],inactive
same,Potency,[7],inactive
same,Potency,[8],inactive
same,Potency,[9],inactive
same,Potency,[10],inactive
same,Potency,[11],inactive
same,Potency,[12],inactive
same,Potency,[13],inactive
same,Potency,[14],inactive
COc1ccc([C@@H]2CC(=O)c3c(O)cc(O[C@@H]4O[C@H](CO[C@@H]5O[C@@H](C)[C@H](O)[C@@H](O)[C@@H]5O)[C@@H](O)[C@H](O)[C@@H]4O)cc3O2)cc1O,Potency,[1],inactive
same,Potency,[2],inactive
Fc1ccc(Cl)cc1-c1nc(Nc2ccncc2)c2nccnc2n1,Potency,[1],inactive
same,Potency,[2],inactive
OC(CCN1CCCCC1)(c1ccccc1)C1CC2C=CC1C2 (stereo unspecified),Potency,[1],inactive
same,Potency,[2],inactive
same,Potency,[3],inactive
same,Potency,[4],inactive
same,Potency,[5],inactive
same,Potency,[6],inactive
same,Potency,[7],inactive
same,Potency,[8],inactive
same,Potency,[9],inactive
same,Potency,[10],inactive
same,Potency,[11],inactive
same,Potency,[12],inactive
same,Potency,[13],inactive
same,Potency,[14],inactive
same,"activity, negative = cell killing",[15]; [18],-6.31% and -18.3%
same,"activity, negative = cell killing",[15]; [21],-5.16%
same,Potency,[16],inactive
CCOC(=O)N[C@@H]1CC[C@@H]2[C@@H](C1)C[C@H]1C(=O)O[C@H](C)[C@H]1[C@@H]2C=Cc1ccc(-c2cccc(F)c2)cn1,Potency,[1],inactive
same,Potency,[2],inactive
